# Results as given in PubChem BioAssay (EPA / NIEHS).
# Values joined by “and” are separate entries in the source; they are usually repeats but may differ in a detail not shown here. Identical values can stand only once. Results filed as inconclusive are left out. The source holds several records for some structures; these can differ, active in one and inactive in another. Active and inactive are the calls of the source. The calls were made as follows: active = hit-call score of the fitted dose curve at least 0.9, where 1 is the maximum; inconclusive = response in the unintended direction; inactive = score below 0.9.
# Target: human Thromboxane A2 Receptor (TXA2), TBXA2R (gene 6915) (UniProt P21731)
# Sequence (P21731 whole entry, looked up): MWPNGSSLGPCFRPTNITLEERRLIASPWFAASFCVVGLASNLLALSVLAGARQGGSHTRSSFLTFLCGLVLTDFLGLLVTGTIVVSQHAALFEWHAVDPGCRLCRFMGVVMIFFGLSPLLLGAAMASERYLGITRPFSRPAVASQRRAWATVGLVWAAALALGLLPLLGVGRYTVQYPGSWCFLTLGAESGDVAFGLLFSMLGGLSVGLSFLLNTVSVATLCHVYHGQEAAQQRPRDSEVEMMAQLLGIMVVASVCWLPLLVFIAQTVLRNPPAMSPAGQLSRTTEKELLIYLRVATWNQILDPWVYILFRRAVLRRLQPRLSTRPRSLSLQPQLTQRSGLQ
# Assay: NVS_GPCR_hTXA2: NovaScreen (NVS) G Protein-Coupled Receptor Assay for human Thromboxane A2 Receptor (TXA2) (AID 2283282);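 also: actives reduce bound radioligand signal relative to DMSO baseline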
# In short: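 Biochem binding, human platelets, cell-free; competitive radioligand displacement; 1 h; filter radiodetection. 25 uM duplicate primary, conc. series secondary; DMSO neg. ctrl.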
row,Structure (SMILES),outcome
1,Cc1cccc(O)c1,inactive
2,O=S1(=O)CC(Cl)(Cl)C(Cl)(Cl)C1,inactive
3,CC(C)(C)c1cc(CCC(=O)OCCSCCOC(=O)CCc2cc(C(C)(C)C)c(O)c(C(C)(C)C)c2)cc(C(C)(C)C)c1O,inactive
4,CC/C=C\C#N,inactive
5,Cc1cc(O)c(C)c(C)c1O,inactive
6,COc1ccccc1NC(=O)CC(C)=O,inactive

# Target: human Opioid Receptor Mu (Opiate Mu), OPRM1 (gene 4988) (UniProt P35372)
# Sequence (P35372 whole entry, looked up): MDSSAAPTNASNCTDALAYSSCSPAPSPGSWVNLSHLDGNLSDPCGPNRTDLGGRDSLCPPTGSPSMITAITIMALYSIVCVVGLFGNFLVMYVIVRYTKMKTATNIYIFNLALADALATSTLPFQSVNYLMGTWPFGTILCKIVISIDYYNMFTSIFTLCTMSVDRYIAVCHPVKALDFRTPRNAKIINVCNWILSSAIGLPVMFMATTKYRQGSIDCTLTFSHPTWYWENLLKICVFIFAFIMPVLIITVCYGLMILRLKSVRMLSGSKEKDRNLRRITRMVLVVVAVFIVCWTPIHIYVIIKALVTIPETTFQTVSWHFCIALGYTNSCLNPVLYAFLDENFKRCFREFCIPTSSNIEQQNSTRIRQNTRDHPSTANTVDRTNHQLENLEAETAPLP
# Assay: NVS_GPCR_hOpiate_mu: NovaScreen (NVS) G Protein-Coupled Receptor Assay for human Opioid Receptor Mu (Opiate Mu) (AID 2283290);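 also: hits lower bound tracer signal versus DMSO meaning displacement of the ligand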
# In short: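 Here, radioligand binding to CHO-extracted receptor was measured after 2.5 h using filter-based scintillation detection. Initial single-concentration screening used 25 uM in duplicate with plate controls; confirmed actives went to concentration-response testing.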
Structure (SMILES),AC50,outcome
c1ccc2c(c1)-c1ccc3ccc4cccc5cc-2c1c3c45,3.45 µM (active),
C#C[C@]1(O)CC[C@H]2[C@@H]3CCc4cc(O)ccc4[C@H]3CC[C@@]21C,25 µM (active) and 6.05 µM (active),inactive
CC/C(=C(\c1ccccc1)c1ccc(OCCN(C)C)cc1)c1ccccc1,,inactive
O=C(c1ccc(OCCN2CCCCC2)cc1)c1c(-c2ccc(O)cc2)sc2cc(O)ccc12,0.711 µM (active),
